ATXN2 expr inh – inhibitors of ATXN2 expression | HEK-293 ATXN2-luciferase reporter, luminescence, 24 h | Potency, µM (series often up to 57 µM), for the others: at the highest dose activity change, negative = inhibition, actives largely listed as inhibitors | hit rate 0.72% among 360,000 | AID 1745845; further: on the % scale 0 is the no-effect control and ±100 the full control effect; nearly all actives have a fitted effect of over 55% in size
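ATXN2-luciferase reporter cells (luciferase flanked by upstream and downstream ATXN2 gene portions) were treated 24 h at 37 °C with compounds at up to 57 uM. SteadyGlo luminescence gave expression; GF-AFC fluorescence gave viability.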
S2 tox – cell viability loss in ATXN counter-screen; hit rate 0.49% among 400,000; AID 651635; Potency, µM (series often up to 56.7 µM), actives largely listed as cytotoxic; S2 cells (HEK-293 line with an ATXN2-luciferase reporter) viability, CellTiter-Fluor protease fluorescence, 24 h; further: nearly all actives have a fitted effect of over 40% in size
TGFb inhibitor – TGF-b pathway inhibition | HepG2 CAGA-GFP TGF-b/SMAD3 reporter, GFP fluorescence, 18 h; TGF-beta stimulated, 500 pg/mL final | Potency, µM (series often up to 46.1 µM), for the others: at the top dose activity, negative = inhibition, hits mostly inhibitors | hit rate 1.2% among 410,000; further: on the % scale 0 is the no-effect control and ±100 the full control effect; nearly all actives have a fitted effect of over 65% in size
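HEPG2 CAGA-GFP, 1000 cells/well; 2 h settle, 37 C; cpd via pin tool; TGF-b 500 pg/mL final; 18 h, 37 C; GFP imaging ex488/em500-530; %Activity normalised to -TGF-b and +DMSO controls; CRC fit, curve class.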
HepG2 tox – HepG2 cytotoxicity, counter-screen for TGF-b inhibitors. hit rate 0.76% among 410,000. Potency, µM (doses to about 46.1 µM), for the others: at the highest dose activity change, negative = cytotoxicity, usual class: cytotoxic. HepG2 CAGA-GFP viability, ATP luminescence, 18 h
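HepG2 CAGA-GFP cells (1000/well, DMEM with 1% FBS) received compound, then TGF-beta at 500 pg/mL final, and were incubated 18 hours at 37 degrees C. Viability was read by CellTiter-Glo luminescence. Media-only wells were set as complete cell-killing and DMSO as no toxicity.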
An asterisk follows results filed as active; i = inactive; u = inconclusive; x = no result given; ! = not active in a repeat; [ ] = remark or other dose. Hits are enriched below; roughly 2.3% of the tested compounds scored in any of these assays. The call rests on the fitted dose curve; in most records, active means well fitted curve in the direction sought with a large enough effect; inconclusive means small, poorly fitted or top-dose-only effect, or another doubt; inactive means no such curve, though single readings can be large; an effect the other way counts as inactive or inconclusive. Potency means the concentration at half of the fitted maximal effect.

SMILES	ATXN2 expr inh	S2 tox	TGFb inhibitor	HepG2 tox
CCN1/C(=C/C=C/C=C/C=C/c2sc3ccccc3[n+]2CC)Sc2ccccc21	u	u	u	-16.0%
COc1ccc2nc(C)cc(N/N=C/c3cccc(OC)c3O)c2c1	u	x	u	-101.4%
CCOC(=O)c1ccc(N2C(=O)c3n[nH]c(-c4cccs4)c3C2c2ccc(CC)cc2)cc1 (centres undefined)	x	x	0.891µM*	-89.2%
CC(=O)n1cc(N(C(=O)CCl)c2ccccc2)c2ccccc21	u	x	7.08µM*	7.08µM*
CCn1c(-c2ccccc2F)nc2cc(C(=O)NCC3CCOCC3)cc(NC(C)=O)c21	x	i	x	x
O=[N+]([O-])c1cc(C(F)(F)F)cc([N+](=O)[O-])c1NCCNC(=S)Nc1cccc(F)c1	u	u	11.2µM*	-125.8%
CC(C)C[C@H](NC(=O)c1nc[nH]c1C(=O)N[C@@H](CC(C)C)C(=O)OC(C)(C)C)C(=O)OC(C)(C)C	u	22.4µM*	u	-2.9%
O=c1cc(CN2CCN(c3ccccc3F)CC2)c2cc3c(cc2o1)CCCC3	-14.1%	i	u	17.8µM*
CNC(=O)c1cnn(-c2nc(N)c3ncn([C@@H]4O[C@H](CO)[C@@H](O)[C@H]4O)c3n2)c1	-9.5%	i	x	x
CN(C)CCN(Cc1ccco1)C(=O)c1cc2c(s1)-c1ccccc1OC2	x	x	u	12.6µM*
CCOC(=O)N1CCN([N+]([O-])=NOc2ccc([N+](=O)[O-])cc2C#N)CC1	8.2%	x	x	x
O=C(Nc1ccc(S(=O)(=O)Nc2ncccn2)cc1)c1cccc(Cl)c1	5.5%	i	-5.2%	-2.8%
CS(=O)(=O)c1ccc(-c2cn3ccccc3n2)cc1	22.6%	i	x	x
CC(=O)c1ccc(NC(=S)NC(C)CCc2ccccc2)cc1 (centres undefined)	7.1%	i	12.6µM*	-41.9%
C(=Nc1cccnc1)c1ccc2ccccc2n1	x	x	-14.5%	0.1%
COc1cc(C=NNc2ccccc2)ccc1OC(=O)c1ccccc1	x	u	-0.2%	-1.6%
Cc1ccc(S[C@@H](CCN2CC[C@H](NC(=O)OCc3ccccc3)CCC2=O)c2ccccc2)cc1	-20.2%	u	10µM*	-2.3%
CCCN(CC(=O)Nc1ccccc1C)C(=O)CCl	u	u	5.62µM*	-79.2%
O=C1[C@H]2[C@H](C=CC[C@H]2C(=O)N2CCN(c3ccccc3)CC2)CCN1Cc1ccc(Cl)c(Cl)c1	u	u	10µM*!	-12.8%
CC1(C)OC(=O)Nc2ccc(Br)cc21	18.6%	i	x	x
C=CCn1c(COc2ccccc2)nnc1SC(C)C(=O)N/N=C/c1cc(Cl)ccc1O (centres undefined)	14.1µM*	i	-1.2%	-13.7%
COc1ccc(C(=O)Nc2c(-c3cccs3)c(=O)c3ccccc3n2C)cc1	-16.2%	u	0.7%	-17.0%
NC1=NC[C@H](c2ccccc2)N1CCc1cc(C(F)(F)F)cc(C(F)(F)F)c1	u	x	11.2µM*	-110.3%
O=C(/C=C/c1ccc(O)cc1)c1ccc(NC2=C(N3CCCCC3)C(=O)c3ccccc3C2=O)cc1	u	u	6.31µM*	-61.5%
CCOC(=O)COc1ccc2nsnc2c1	-16.1%	i	9.3%	3.4%
SMILES	ATXN2 expr inh	S2 tox	TGFb inhibitor	HepG2 tox
COc1cc2ccccc2cc1C(=O)Nc1ccc(N2CCN(C)CC2)cc1	x	x	-13.6%	12.6µM*
Cc1nc2nc(-c3ccccc3)cn2nc1C	15.8µM*	x	1.2%	-46.3%
O=C(NCCCCCCCN1CCCCCCC1)C(C1CCCCC1)C1CCCCC1	u	x	17.8µM*	-2.9%
Nc1ccc(/C=C/c2cccc3cccnc23)cc1	x	x	10.6%	-1.7%
C[C@@H](NC(=O)c1[nH]cnc1C(=O)Nc1ccccc1)c1ccccc1	u	u	14.1µM*	-25.8%
COC(=O)C1CCN(Cc2ccc3c(c2)CN(C(=O)c2cc(-c4ccc(C)o4)[nH]n2)CCO3)CC1	x	i	x	x
Cc1nc2n(c(=O)c1CCN1CCC(c3noc4cc(F)ccc34)CC1)CCC[C@@H]2O	x	x	-0.1%	-11.7%
CC(C)C[C@H](NC(=O)c1nc[nH]c1C(=O)NC(c1ccccc1)c1ccccc1)C(=O)OC(C)(C)C	u	u	u	0.1%
Cc1ccc(SCCC(=O)N/N=C/c2ccccc2O)cc1	25.1µM*	i	3.2%	-37.2%
CCCCC[C@@H](C)N1C[C@@H](COCc2ccccc2)Oc2cc(N3CC[C@@H](N(C)C)C3)ccc2S1(=O)=O	u	28.2µM*	x	x
O=C1C=CCC(/C=C/c2ccccc2)O1 (centres undefined)	5.01µM*	u	u	12.6µM*
CCCCCCc1ccc(C(=O)CCN(C)C)cc1	x	x	-29.4%	x
CCn1c(-c2ccccc2)c(C(=O)CCl)c2ccccc21	x	3.98µM*	3.2%	8.7%
O=C(Nc1cc(C(=O)NC2CCOCC2)c2c(c1)ncn2C1CCCC1)c1ccccc1	x	i	x	x
CCOc1cc(C(=O)CSc2nnc(CNc3ccc(Cl)cc3)o2)ccc1NC(=O)CC	31.6µM*	20µM*	u	10µM*
Cc1cnc(-n2ncc(C(=O)N[C@H]3CCCCNC3=O)c2C2CC2)nc1-c1cccs1	x	i	x	x
COc1ccc(C(=O)NCCn2cc(SCC(=O)Nc3ccc(F)cc3)c3ccccc32)cc1	u	31.6µM*	u	-29.9%
COc1ccccc1NC(C)C(=O)c1c(C)[nH]c2ccccc12 (centres undefined)	x	x	-21.4%	-10.0%
O=C(CC1Sc2ccc(C(F)(F)F)cc2NC1=O)Nc1ccc(Cl)c(C(F)(F)F)c1 (centres undefined)	u	i	14.1µM*	-96.7%
COc1cccc(CNC(=O)c2c(OC)cc(=O)n3c2CCN(C(=O)C2CC=CCC2)CC3)c1 (centres undefined)	x	i	x	x
O=C(O)c1cccc(NC(=S)NC(NC(=O)c2cccc([N+](=O)[O-])c2)C(Cl)(Cl)Cl)c1 (centres undefined)	x	i	2.1%	33.6%
O=C(O)CCn1nnc(-c2cccs2)n1	-1.8%	i	-23.7%	-1.2%
CCN(CC)S(=O)(=O)c1ccc(NC(=O)Nc2cccc(C(F)(F)F)c2)cc1	20µM*	u	u	11.2µM*
COc1ccc(NC(=O)c2c(C)oc3ccc(O)c(CN4CCCC(C)C4)c23)cc1Cl (centres undefined)	x	x	x	11.2µM*
CCc1cnc2ccccc2c1/C=C/c1ccc(N(C)C)cc1	x	x	u	-13.6%
O=C(NCCc1csc(-c2ccc(C(F)(F)F)cc2)n1)c1ccc(F)c(F)c1	20µM*	u	11.2µM*	-74.4%
CCOC(=O)c1cc(C)n(CC2CCC(C(=O)Nc3cccc(C(C)=O)c3)CC2)c1C (centres undefined)	x	x	14.1µM*	-25.2%
CC[C@]12c3[nH]c4cc(-c5ccco5)ccc4c3CCN1C(=O)[C@@H](CC(=O)NCCc1ccccn1)C[C@@H]2C(=O)N1CCN(C(=O)C2CC2)CC1	-3.5%	i	u	-2.1%
Cc1ccc(-n2c(SCc3cccc(F)c3)nc3[nH]ncc3c2=O)cc1C	-13.5%	u	u	20µM*
